This note sets out measurements from PubChem BioAssay (NCI).

About 83,000 compounds went through this panel and 20% of them were active in at least one assay; those are over-represented in the sample as a whole.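 Values shown are percent growth following 48 h exposure of cells in 96-well plates to a single concentration of compound; below 10 was considered active.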 A number with no mark means an inactive call. Active and inactive are the calls of the source.

Some test systems named below: T-47D breast; BT-549 breast; MDA-MB-435 melanoma; SW-620 colon; MCF7 breast; HCT-116 colon; HCC-2998 colon; KM12 colon.
What all share (test): NCI-60 one-dose screen, 48 h (100 = growth as untreated, 0 = no growth, -100 = all killed)
What all share (conditions): 10 µM unless noted

Consider `Cc1ccccc1/C=C/C(=O)c1cccc(OCCCCOc2cccc(C(=O)/C=C/c3ccccc3C)c2)c1`, for which the growth with T-47D breast is 91.4%; in the test with BT-549 breast, 111%; in the test on MDA-MB-435 melanoma, 95%; in the test on SW-620 colon, 94.6%; in the test on MCF7 breast, 41.5%; in the test on HCT-116 colon it was 41.6%. The growth in the test on HCC-2998 colon is 93.4%; with KM12 colon, 96.7%.
For `CCOC(=O)NC(C)C`, the growth with T-47D breast is 100%; in the test on BT-549 breast, 116%; in the test on MDA-MB-435 melanoma, 111%; in the test on SW-620 colon, 111%; with MCF7 breast it was 106%; with HCT-116 colon, 98.4%. Also, the growth was 103% in the test on HCC-2998 colon and 112% in the test on KM12 colon.
As to `Cn1c(I)c(C#CCO[Si](C)(C)C(C)(C)C)c(=O)[nH]c1=O`, the growth in the test with T-47D breast is 61.9%; with BT-549 breast, 97.1%; in the test with MDA-MB-435 melanoma, 97.4%; in the test on SW-620 colon, 11.4%; with MCF7 breast, 88%; in the test with HCT-116 colon, 94.6%. The growth with HCC-2998 colon is 99.7%; in the test with KM12 colon, 107%.
As to `N#Cc1ccc2c(c1)C(=O)c1c-2n(CCCN)c(=O)c2cc([N+](=O)[O-])ccc12`, the growth in the test on T-47D breast is -78.6% (active); in the test on BT-549 breast, -100% (active); with MDA-MB-435 melanoma, -86.3% (active); in the test on SW-620 colon, -100% (active); with MCF7 breast, -74.8% (active); in the test with HCT-116 colon, -100% (active). Besides, the growth was -100% (active) with HCC-2998 colon and -98% (active) with KM12 colon.
For `COc1ccc(C2CC(c3ccc(Nc4nc(Nc5ccccc5)nc(Nc5ccccc5)n4)cc3)=NN2C(C)=O)cc1` (configuration not stated), the growth was 73.4% in the test with T-47D breast; 166% in the test on BT-549 breast; 93.7% with MDA-MB-435 melanoma; 104% with SW-620 colon; 129% with MCF7 breast; 96.5% in the test with HCT-116 colon. The results for the growth in the test on HCC-2998 colon and in the test on KM12 colon were 110% and 112%, respectively.
For `Clc1ccc2c(c1)C(c1c[nH]c3ccccc13)(c1c[nH]c3ccccc13)CCO2`, the growth with T-47D breast is -3.57% (active); in the test on BT-549 breast it was 77.2%; in the test on MDA-MB-435 melanoma, 94.9%; in the test on SW-620 colon, 87.4%; in the test on MCF7 breast, 103%; in the test on HCT-116 colon it was 56.5%. For the same molecule, the growth in the test with HCC-2998 colon is 112%; with KM12 colon, 78.2%.
On to `O=C(c1nn(-c2ccccc2)c2c1CC(NCc1ccc(F)cc1)CC2)N1CCCCC1` (configuration not stated), for which the growth with T-47D breast was 93.6%; in the test on BT-549 breast it was 84.6%; with MDA-MB-435 melanoma, 98.9%; in the test with SW-620 colon, 110%; in the test on MCF7 breast it was 88.1%; with HCT-116 colon, 90.5%. The figures for the growth in the test on HCC-2998 colon and with KM12 colon were 104% and 102%, respectively.
Regarding `O=C(C[C@]1(O)C(=O)Nc2ccccc21)c1cccc(C(F)(F)F)c1`, the growth with T-47D breast is 87.9%; in the test with BT-549 breast, 97.6%; in the test with MDA-MB-435 melanoma, 103%; in the test on SW-620 colon, 91.9%; in the test with MCF7 breast, 81.2%; in the test with HCT-116 colon, 95.5%. The growth is 107% in the test with HCC-2998 colon and 87.6% in the test with KM12 colon.
Consider `C=C(C)[C@@H]1CC[C@]2(C(=O)N3CCOCC3)CC[C@]3(C)[C@H](CC[C@@H]4[C@@]5(C)C/C(=C/c6ccncc6)C(=O)C(C)(C)[C@@H]5CC[C@]43C)[C@@H]12`, for which the growth is 26.5% in the test with T-47D breast; 73.4% in the test with BT-549 breast; 62.3% with MDA-MB-435 melanoma; 50.3% in the test with SW-620 colon; 28.9% in the test on MCF7 breast; 32.4% in the test on HCT-116 colon. The values for the growth in the test on HCC-2998 colon and in the test on KM12 colon were 58.7% and 52.2%, respectively.
Turning to `COC(=O)c1cc(N=C2NC(=O)/C(=C/C=C/c3ccccc3)S2)ccc1O`, the growth in the test on T-47D breast is 32.8%; in the test with BT-549 breast, 48.5%; in the test with MDA-MB-435 melanoma it was -35.6% (active); with SW-620 colon, 31.4%; in the test on MCF7 breast it was 17.9%; in the test on HCT-116 colon, 18.2%. Further, the growth in the test with HCC-2998 colon is 49.1%; with KM12 colon, 23.1%.
Turning to `Fc1cnccc1C1CC(c2ccc(N3CCNCC3)cc2)=NN1` (configuration not stated), the growth in the test with T-47D breast is 82.2%; in the test with BT-549 breast, 85.3%; in the test with MDA-MB-435 melanoma it was 105%; in the test with SW-620 colon it was 93.5%; with MCF7 breast, 73%; with HCT-116 colon, 73.8%. In addition, the growth was 102% in the test with HCC-2998 colon and 96.2% with KM12 colon.
Regarding `CCOC(=O)n1cc(-c2nonc2-c2cn(C(=O)OCC)c3ccc(Br)cc23)c2ccccc21`, the growth is 52.9% in the test with T-47D breast; 98.3% with BT-549 breast; 99.9% in the test on MDA-MB-435 melanoma; 85.8% in the test on SW-620 colon; 69.6% in the test with MCF7 breast; 62.7% in the test with HCT-116 colon. The growth in the test on HCC-2998 colon is 86.9%; in the test with KM12 colon, 72.7%.
Turning to `COc1cc2ncnc(Nc3ccc(S(=O)(=O)Nc4cc(C)on4)cc3)c2cc1OCCCN1CCN(c2ccc(F)cc2)CC1`, the growth is 89.6% with T-47D breast; 119% in the test with BT-549 breast; 105% in the test on MDA-MB-435 melanoma; 100% in the test on SW-620 colon; 96.8% with MCF7 breast; 108% with HCT-116 colon. The growth in the test on HCC-2998 colon was 115%; in the test on KM12 colon it was 107%.
On to `O=C(N(c1ccccc1)c1ccccc1)n1cc(I)c2nc(Cl)nc(Cl)c21`, for which the growth in the test on T-47D breast is 61.2%; with BT-549 breast, 47.4%; in the test with MDA-MB-435 melanoma, 37.4%; in the test on SW-620 colon, 26%; in the test with MCF7 breast, 25.5%; in the test with HCT-116 colon it was 25.7%. Further, the values for the growth in the test with HCC-2998 colon and in the test with KM12 colon were 93.3% and 44.1%, respectively.
